# “And” between values parts separate entries of the source, which are not always exact repeats. Equal values may be shown once. The source made the active and inactive calls. The calls were made as follows: active = hit-call score of the fitted dose curve at least 0.9, where 1 is the maximum; inactive = score below 0.9.
# Assay: BSK_KF3CT_SRB: Viability Assessment in the BioMAP Diversity Plus: KF3CT Assay (AID 2283069);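 also: fitted for both signal gain and loss against DMSO baseline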
# Details: primary human keratinocytes with fibroblasts
# Experimental: BSK_KF3CT is a cell-based, multiplexed-readout assay that uses keratinocytes and foreskin fibroblasts, a human skin primary cell co-culture, with measurements taken at 24 hours after chemical dosing in a 96-well plate.BSK_KF3CT_SRB is an assay component measured in the BSK_KF3CT assay. It measures 0.1% sulforhodamine related to cell death using Sulforhodamine staining technology.Data from the assay component BSK_KF3CT_SRB was analyzed into 1 assay endpoint. This assay endpoint, BSK_KF3CT_SRB, was analyzed with bidirectional fitting relative to DMSO as the negative control and baseline of activity. Using a type of viability reporter, gain or loss-of-signal activity can be used to understand changes in the signaling. Furthermore, this assay endpoint can be referred to as a primary readout, because this assay has produced multiple assay endpoints where this one serves a signaling function. To generalize the intended target to other relatable targets, this assay endpoint is annotated to the cell morphology intended target family, where the subfamily is cell conformation.
# The levels of cell surface (or secreted, indicated by the prefix "s") biomarker endpoints were measured by ELISA. Overt cytotoxicity to cells in confluent adherent cultures (all systems other than the BT system) was assessed by measuring total protein levels using sulforhodamine B (SRB) staining in parallel cultures at the time of biomarker measurements, indicated as SRB endpoints. For proliferation assays for adherent cell types, individual cell types are cultured at sub-confluence and relative cell numbers quantified by SRB staining at time points optimized for each system (48 h: 3C and CASM3C systems; 72 h: BT and HDF3CGF systems; 96 h: SAg system). SRB was performed by staining cells with 0.1% SRB after fixation with 10% TCA and reading wells at 560 nm.Viability and proliferation of PBMC (T cells) was quantified by Alamar Blue reduction for the SAg and BT systems. For PBMC viability (referred to as PBMC Cytotoxicity within the assay endpoint names), cells were plated (75,000/well in a 96-well plate) and then chemical samples added for 1 h before addition of activators, SEB and TSST-1 (20 ng/mL final concentration each). Cells were incubated for 90 h. Then, Alamar Blue (20 uL/well) (Invitrogen, Cat DAL1100) was added for 6 h, and the plates were read with a fluorescence microplate reader at 546/580 nm (excitation/emission). For PBMC proliferation, cells were plated and activated as above but incubated for only 16 h prior to addition of Alamar Blue. Plates were read after 6 h.
Structure (SMILES),outcome,AC50
CNc1cnn(-c2cccc(C(F)(F)F)c2)c(=O)c1Cl,inactive,–
Cc1nn(-c2cc(NS(C)(=O)=O)c(Cl)cc2Cl)c(=O)n1C(F)F,inactive,–
CCOP(=S)(OCC)Oc1ccc2c(C)c(Cl)c(=O)oc2c1,inactive,–
CC[C@H](C)[C@H]1O[C@]2(C=C[C@@H]1C)C[C@@H]1C[C@@H](C/C=C(\C)[C@@H](O[C@H]3C[C@H](OC)[C@@H](O[C@H]4C[C@H](OC)[C@@H](NC)[C@H](C)O4)[C@H](C)O3)[C@@H](C)/C=C/C=C3\CO[C@@H]4[C@H](O)C(C)=C[C@@H](C(=O)O1)[C@]34O)O2,–,6.31 µM (active)
CC(C)N(C(=O)SCC(Cl)=C(Cl)Cl)C(C)C,–,32.5 µM (active)
CCOP(=S)(Oc1cnc(C(C)(C)C)nc1)OC(C)C (stereo not given),–,31.4 µM (active)
CCNc1nc(Cl)nc(NC(C)(C)C#N)n1,inactive,–
CCOP(=O)(NC(C)C)Oc1ccc(SC)c(C)c1 (stereo not given),inactive,–
C[Si](Cn1cncn1)(c1ccc(F)cc1)c1ccc(F)cc1,inactive,–
COP(=O)(OC)SCn1c(=O)oc2cc(Cl)cnc21,–,14.9 µM (active)
CCOP(=S)(OCC)SCCSCC,inactive,–
CC(Oc1cccc(Cl)c1)C(=O)O (stereo not given),inactive,–
COP(=O)(OC)OC(Br)C(Cl)(Cl)Br (stereo not given),–,26.1 µM (active)
CCC(CC)Nc1c([N+](=O)[O-])cc(C)c(C)c1[N+](=O)[O-],inactive,–
Nc1c(Cl)cc([N+](=O)[O-])cc1Cl,inactive,–
CC1(C(=O)Nc2ccc(O)c(Cl)c2Cl)CCCCC1,inactive,–
CCc1cccc(C)c1N(C(=O)CCl)C(C)COC (stereo not given),inactive,–
C#CCC1=C(C)C(OC(=O)C2C(C=C(C)C)C2(C)C)CC1=O (stereo not given),–,22.3 µM (active)
CC(=NC#N)N(C)Cc1ccc(Cl)nc1,inactive,–
CCOP(=S)(OCC)Oc1cc(C)nc(C(C)C)n1,inactive,–

Structure (SMILES),outcome,AC50
CSC1=N[C@@](C)(c2ccccc2)C(=O)N1Nc1ccccc1,inactive,–
O=C(O)c1cc(Oc2ccc(C(F)(F)F)cc2Cl)ccc1[N+](=O)[O-],inactive,–
CCCCSP(=O)(SCCCC)SCCCC,inactive,–
CC(COc1ccc(Oc2ccccc2)cc1)Oc1ccccn1 (stereo not given),inactive,–
CCC(=NOC/C=C/Cl)C1=C(O)CC(C2CCOCC2)CC1=O (stereo not given),inactive,–
CCOP(=O)(SC(C)CC)N1CCSC1=O (stereo not given),inactive,–
C#CC(C)(C)NC(=O)c1cc(Cl)cc(Cl)c1,inactive,–
CSc1nc(NC(C)C)nc(NC(C)C)n1,inactive,–
CN(C)C(=O)Nc1cccc(C(F)(F)F)c1,inactive,–
COc1cc(OC)nc(Sc2cccc(Cl)c2C(=O)O)n1,inactive,–
CNC(=O)ON=C(C)SC,inactive,–
CN(C)[C@@H]1C(=O)C(C(N)=O)=C(O)[C@@]2(O)C(=O)C3=C(O)c4c(O)cccc4[C@@](C)(O)[C@H]3[C@H](O)[C@@H]12,inactive,–
CC1=NNC(=O)N(/N=C/c2cccnc2)C1,inactive,–
CON=C(C(=O)OC)c1ccccc1CON=C(C)c1cccc(C(F)(F)F)c1,inactive,–
CCOC(=O)CC(SP(=O)(OC)OC)C(=O)OCC (stereo not given),inactive,–
C=C(C)[C@H]1Cc2c(ccc3c2O[C@@H]2COc4cc(OC)c(OC)cc4[C@@H]2C3=O)O1,–,3.97 µM (active)
S=C1NCCN1,inactive,–
COP(=O)(NC(C)=O)SC (stereo not given),inactive,–
CSc1nnc(C(C)(C)C)c(=O)n1N,inactive,–
O=[N+]([O-])c1cc(C(F)(F)F)c(Cl)c([N+](=O)[O-])c1Nc1ncc(C(F)(F)F)cc1Cl,–,741 nM (active) and 5.95 µM (active)

# Source: PubChem BioAssay (EPA / NIEHS)
